Inconclusive results are not listed. Active and inactive are the calls of the source. Calls follow the shape of the dose curve; as a rule, active = well fitted cell-killing curve with a large enough effect; inconclusive = small, poorly fitted or top-dose-only effect, or effect the other way; inactive = flat fitted curve, though single readings scatter.
Legend:
Assay in all cases: Primary qHTS to identify gynecologic anti-cancer compounds using libraries of approved drugs and bioactive compounds (AID 1345084); also: nearly all actives have a fitted effect of over 55% in size
C33A = details: Gynecologic cancer cell panel viability, ATPlite luminescence, 48 h; series mostly up to 57.5 µM
Method in brief: (§1)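 Cells, 1,000 per well, were allowed to settle for 16 h at 37 C before compound addition. Five concentrations were tested for 48 h, and viability was read by ATPlite luminescence after 15 min at room temperature.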

CAOV3 = details: Gynecologic cancer cell panel viability, ATPlite luminescence, 48 h; series mostly up to 57.5 µM
Method in brief: as §1

CASKI = details: Gynecologic cancer cell panel viability, ATPlite luminescence, 48 h; series mostly up to 57.5 µM
Method in brief: as §1

Es-2 = details: Gynecologic cancer cell panel viability, ATPlite luminescence, 48 h; series mostly up to 57.5 µM
Method in brief: as §1

HeLa = details: Gynecologic cancer cell panel viability, ATPlite luminescence, 48 h; series mostly up to 57.5 µM
Method in brief: as §1

Hek293T = details: Gynecologic cancer cell panel viability, ATPlite luminescence, 48 h, control line for the selectivity index; series mostly up to 57.5 µM
Method in brief: as §1

JEG-3 = details: Gynecologic cancer cell panel viability, ATPlite luminescence, 48 h; series mostly up to 57.5 µM
Method in brief: as §1

OV90 = details: Gynecologic cancer cell panel viability, ATPlite luminescence, 48 h; series mostly up to 57.5 µM
Method in brief: as §1

PA-1 = details: Gynecologic cancer cell panel viability, ATPlite luminescence, 48 h; series mostly up to 57.5 µM
Method in brief: as §1

SKOV3 = details: Gynecologic cancer cell panel viability, ATPlite luminescence, 48 h; series mostly up to 57.5 µM
Method in brief: as §1

Tov-21-G = details: Gynecologic cancer cell panel viability, ATPlite luminescence, 48 h; series mostly up to 57.5 µM
Method in brief: as §1

Tov112D = details: Gynecologic cancer cell panel viability, ATPlite luminescence, 48 h; series mostly up to 57.5 µM
Method in brief: as §1
% is scaled to controls: 0 for no effect and ±100 for the full control effect; potency is read from the fitted curve at half-maximal effect.

O=C(NCC(O)CO)c1ccncc1Nc1ccc(I)cc1F (stereo not given)
inactive: Potency (C33A) | Potency (CAOV3) | Potency (CASKI) | Potency (HeLa) | Potency (Hek293T) | Potency (JEG-3) | Potency (PA-1) | Potency (SKOV3) | Potency (Tov112D)
active: Potency (Es-2) 2 µM | Potency (OV90) 0.0794 µM | Potency (Tov-21-G) 1.58 µM

CC(C)c1ccc(CO)cc1O[C@@H]1O[C@H](CO)[C@@H](O)[C@H](O)[C@H]1O
inactive: Potency (C33A) | Potency (CAOV3) | Potency (CASKI) | Potency (Es-2) | Potency (HeLa) | Potency (Hek293T) | Potency (JEG-3) | Potency (OV90) | Potency (PA-1) | Potency (SKOV3) | Potency (Tov-21-G) | Potency (Tov112D)

Cc1nc2ccc(Oc3ccc(F)cc3)cc2c(=O)n1C[C@H]1CCCN(C(C)C)C1
inactive: Potency (C33A) | Potency (CAOV3) | Potency (CASKI) | Potency (Es-2) | Potency (HeLa) | Potency (Hek293T) | Potency (JEG-3) | Potency (OV90) | Potency (PA-1) | Potency (SKOV3) | Potency (Tov-21-G) | Potency (Tov112D)

COC(=O)/C=C/C12COC(C)(C)C1C(O)C(OC(C)=O)C1(C)C2CCC2(C)C(c3ccoc3)OC(=O)C3OC321 (stereo not given)
inactive: Potency (C33A) | Potency (CAOV3) | Potency (CASKI) | Potency (Es-2) | Potency (HeLa) | Potency (Hek293T) | Potency (JEG-3) | Potency (OV90) | Potency (PA-1) | Potency (SKOV3) | Potency (Tov-21-G) | Potency (Tov112D)

CCOCCn1nc(CC)c2nc(N3CCC(C(=O)O)CC3)nc(Nc3cc(C)ccn3)c21
inactive: Potency (C33A) | Potency (CAOV3) | Potency (CASKI) | Potency (Es-2) | Potency (HeLa) | Potency (Hek293T) | Potency (JEG-3) | Potency (OV90) | Potency (PA-1) | Potency (SKOV3) | Potency (Tov-21-G) | Potency (Tov112D)

COC1CC(OC2CCC3(C)C(=CCC4C3C(OC(C)=O)C(OC(=O)/C=C/c3ccccc3)C3(C)C(C(C)O)CCC43O)C2)OC(C)C1OC1CC(OC)C(OC2OC(C)C(OC3OC(CO)C(O)C(O)C3O)C(OC)C2O)C(C)O1 (stereo not given)
inactive: activity change, negative = cytotoxicity (C33A) -4.62% [at 6.55 µM] | activity change, negative = cytotoxicity (CAOV3) 1.34% [at 6.55 µM] | activity change, negative = cytotoxicity (CASKI) -3.47% [at 6.55 µM] | activity change, negative = cytotoxicity (Es-2) 4.75% [at 6.55 µM] | activity change, negative = cytotoxicity (HeLa) -0.474% [at 6.55 µM] | activity change, negative = cytotoxicity (Hek293T) -0.285% [at 6.55 µM] | activity change, negative = cytotoxicity (JEG-3) -8.61% [at 6.55 µM] | activity change, negative = cytotoxicity (OV90) -2.22% [at 6.55 µM] | activity change, negative = cytotoxicity (PA-1) -0.704% [at 6.55 µM] | activity change, negative = cytotoxicity (SKOV3) -8.31% [at 6.55 µM] | activity change, negative = cytotoxicity (Tov-21-G) 9.97% [at 6.55 µM] | activity change, negative = cytotoxicity (Tov112D) 2.28% [at 6.55 µM]

CC(C)(O)CC(CO)NC(=O)CC(O)CC(=O)Cc1ccccc1 (stereo not given)
inactive: Potency (C33A) | Potency (CAOV3) | Potency (CASKI) | Potency (Es-2) | Potency (HeLa) | Potency (Hek293T) | Potency (JEG-3) | Potency (OV90) | Potency (PA-1) | Potency (SKOV3) | Potency (Tov-21-G) | Potency (Tov112D)

C/C=C1\[C@H](O[C@@H]2O[C@H](CO)[C@@H](O)[C@H](O)[C@H]2O)OC=C(C(=O)OC)[C@H]1CC(=O)O
inactive: Potency (C33A) | Potency (CAOV3) | Potency (CASKI) | Potency (Es-2) | Potency (HeLa) | Potency (Hek293T) | Potency (JEG-3) | Potency (OV90) | Potency (PA-1) | Potency (SKOV3) | Potency (Tov-21-G) | Potency (Tov112D)

CC(O)/C=C/C1OC(=O)CC1Nc1ccc(C(=O)O)cc1 (stereo not given)
inactive: Potency (C33A) | Potency (CAOV3) | Potency (CASKI) | Potency (Es-2) | Potency (HeLa) | Potency (Hek293T) | Potency (JEG-3) | Potency (OV90) | Potency (PA-1) | Potency (SKOV3) | Potency (Tov-21-G) | Potency (Tov112D)

CC1CC(=O)C2=C(CCC3(O)C(O)c4c(O)cccc4C(=O)C23O)C1 (stereo not given)
inactive: Potency (C33A) | Potency (CAOV3) | Potency (CASKI) | Potency (Es-2) | Potency (HeLa) | Potency (Hek293T) | Potency (JEG-3) | Potency (OV90) | Potency (PA-1) | Potency (SKOV3) | Potency (Tov-21-G) | Potency (Tov112D)

COc1cc(Br)c(S(=O)(=O)Nc2ccc(C(F)(F)F)c(O[C@@H]3CCN(C)C3)c2)cc1OC
inactive: Potency (C33A) | Potency (CAOV3) | Potency (CASKI) | Potency (Es-2) | Potency (HeLa) | Potency (Hek293T) | Potency (JEG-3) | Potency (OV90) | Potency (PA-1) | Potency (SKOV3) | Potency (Tov-21-G) | Potency (Tov112D)

COc1ccc(-c2nc(-c3ccc(-c4cccc(Cl)c4)o3)[nH]c2-c2ccc(OC)cc2)cc1
inactive: Potency (C33A) | Potency (CAOV3) | Potency (CASKI) | Potency (Es-2) | Potency (HeLa) | Potency (Hek293T) | Potency (JEG-3) | Potency (OV90) | Potency (PA-1) | Potency (SKOV3) | Potency (Tov-21-G) | Potency (Tov112D)

CC1OC(OC2C(CO)OC(OCC3OC(OC(=O)C45CCC(C)(C)CC4C4=CCC6C7(C)CCC(OC8OC(CO)C(O)C(OC9OC(CO)C(O)C(O)C9O)C8O)C(C)(C)C7CCC6(C)C4(C)CC5)C(O)C(O)C3O)C(O)C2O)C(O)C(O)C1OC1OC(CO)C(O)C(O)C1O (stereo not given)
inactive: activity change, negative = cytotoxicity (C33A) -0.229% [at 6.55 µM] | activity change, negative = cytotoxicity (CAOV3) -14.1% [at 6.55 µM] | activity change, negative = cytotoxicity (CASKI) 8.74% [at 6.55 µM] | activity change, negative = cytotoxicity (Es-2) 5.26% [at 6.55 µM] | activity change, negative = cytotoxicity (HeLa) 3.66% [at 6.55 µM] | activity change, negative = cytotoxicity (Hek293T) 13.1% [at 6.55 µM] | activity change, negative = cytotoxicity (JEG-3) 7.02% [at 6.55 µM] | activity change, negative = cytotoxicity (OV90) 6.18% [at 6.55 µM] | activity change, negative = cytotoxicity (PA-1) 2.62% [at 6.55 µM] | activity change, negative = cytotoxicity (SKOV3) 13.6% [at 6.55 µM] | activity change, negative = cytotoxicity (Tov-21-G) 3.67% [at 6.55 µM] | activity change, negative = cytotoxicity (Tov112D) -6.51% [at 6.55 µM]

CC1=C(C)C(=O)OC(C(C)C2CCC3C4CC=C5CC(OC6OC(COC7OC(CO)C(O)C(O)C7O)C(O)C(O)C6O)CC(O)C5(C)C4CCC23C)C1 (stereo not given)
inactive: Potency (C33A) | Potency (CAOV3) | Potency (CASKI) | Potency (Es-2) | Potency (HeLa) | Potency (Hek293T) | Potency (JEG-3) | Potency (OV90) | Potency (PA-1) | Potency (SKOV3) | Potency (Tov-21-G) | Potency (Tov112D)

Cc1cc(Cl)ccc1COc1ccnn1-c1cc(C(=O)O)ccn1
inactive: Potency (C33A) | Potency (CAOV3) | Potency (CASKI) | Potency (Es-2) | Potency (HeLa) | Potency (Hek293T) | Potency (JEG-3) | Potency (OV90) | Potency (PA-1) | Potency (SKOV3) | Potency (Tov-21-G) | Potency (Tov112D)

From PubChem BioAssay (NCATS)
